In PubChem BioAssay AID449762 (Southern Research Specialized Biocontainment Screening …, 2010):
Screen size: about 330,000 compounds; about 1,900 (0.58%) were called active. Inconclusive results (about 4%) are left out. Not all results are given here. Potency and affinity values are given separately. A number with no mark means an inactive call. No stated cut-off is given here; in the data, inconclusive means inhibition above about 70% without an active follow-up result; inactive means below that.

Experiment: M. tuberculosis growth inhibition, HTS (AID 449762);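 further: bacterial growth assessed after seven days of incubation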
Settings: M. tuberculosis H37Rv growth inhibition, 7H9 media; at 25 µM; active compounds read high

SMILES	inhibition [%]
CCCC(=O)OCC(=O)Nc1ccc([N+](=O)[O-])cc1C#N	0.66
O=C1CCc2cc(S(=O)(=O)NCCc3ccccc3)cc3c2N1CC3	-3.75
CN1CCN(CC(O)COc2ccc(C(=O)O)cc2)CC1 (stereo unspecified)	4
COc1ccc(C=O)cc1CN1CCCN(Cc2ccccc2F)S1(=O)=O	9.36
C=CCc1cc(OC)ccc1OCCOCCC(C(=O)OCC)C(=O)OCC	-13
C=CCc1cc(C)ccc1OCCOCCC(C(=O)OCC)C(=O)OCC	-7.06
Cc1ccc2[nH]c(C(=O)O)c(-c3ccccc3)c2c1	6.59
O=C(NN=C1CCCC1)c1[nH]c2ccc(Br)cc2c1-c1ccccc1	62
CCOC(=O)Cn1cnc2c(nnn2-c2ccc(C)cc2)c1=O	-14.9
CCC(NC(=O)c1cc(COc2c(F)cccc2F)on1)c1ccncc1 (stereo unspecified)	-2.33
CC(CN1C(C)CCCC1C)OC(=O)c1cccc(F)c1 (stereo unspecified)	3.14
CC(C)C1CC(CCN)(Cc2ccccc2)CCO1 (stereo unspecified)	1.79
COc1ccc2cc(C#N)c(N3CCOCC3)nc2c1	3.82
COc1ccc2cc(C#N)c(N3CCN(C(=O)c4ccccc4C)CC3)nc2c1	11.1
O=S(=O)(CCN1CCSCC1)c1ccc(Cl)cc1	-12.2
CSCCC(NC(=O)COc1ccccc1)C(=O)N1CCN(C(C)=O)CC1 (stereo unspecified)	4.67
Cc1ccc(NC(=O)c2c(C)nc3ccccn23)cc1C	-2.44
Cc1nc2ccccn2c1C(=O)N/N=C/c1ccccc1	-1.76
CCOC(=O)N1CCN(C(=O)COC(=O)Cc2ccc(OC)cc2)CC1	-5.2
CC(C)CNC(=O)c1cccc(NC(=O)Cc2ccc(Cl)cc2)c1	-1.92
CCc1nc(C)cn1S(=O)(=O)c1cc(F)ccc1OC	0.63
Cc1ccc(OS(=O)Nc2cccc3nccnc23)cc1 (stereo unspecified)	49
Fc1ccc(Nc2cccc3nccnc23)cc1	7.88
CNC(=S)NNC(=O)c1cc(-c2cccnc2)nc2ccccc12	-1.9

SMILES	inhibition [%]
COc1ccc(NC(=O)COC(=O)CCc2ccc(S(=O)(=O)N3CCOCC3)cc2)c(OC)c1	-0.81
Cc1[nH]n(-c2ccccc2)c(=O)c1C(=O)c1ccc(Cl)cc1	67.2
Cc1[nH]n(-c2ccccc2)c(=O)c1C(=O)c1ccccc1	1.23
COC(=O)CCSc1cc(NCCOC(C)=O)c([N+](=O)[O-])c2nonc12	27.1
CCCSc1cc(NCCOC(C)=O)c([N+](=O)[O-])c2nonc12	14.4
O=c1cc(CO)oc(C(Nc2ccccn2)c2cccc(F)c2)c1O (stereo unspecified)	-4.25
Cc1ccc(-n2ccnc2SCC(=O)c2c(N)n(C3CC3)c(=O)[nH]c2=O)cc1C	-3.24
CC(OC(=O)CCC(=O)c1cccs1)C(=O)Nc1ccccc1[N+](=O)[O-] (stereo unspecified)	-1.97
COc1ccc(OCCCC(=O)OC(C)C(=O)Nc2ccc(NC(C)=O)cc2)cc1 (stereo unspecified)	-25.7
O=C(CC12CC3CC(CC(Br)(C3)C1)C2)Nc1cccc(S(=O)(=O)NC2=NCCC2)c1	7.59
CC(C)(C)NC(=S)N1CCn2cccc2C1c1cccnc1 (stereo unspecified)	-4.33
O=C(N/N=C/c1ccc2ncccc2c1)c1cccc([N+](=O)[O-])c1	10.3
CCCCNC(=O)CSc1nc2cc3c(cc2c(=O)n1Cc1ccco1)OCO3	-13
CCN1C(=O)/C(=C/c2ccc(N3CCCC3)cc2)NC1=S	-3.08
COC(=O)COc1ccc(/C=C2/NC(=O)N(CC(=O)OC)C2=O)cc1	0.75
CN(CC(=O)Nc1c(Cl)cccc1Cl)C(=O)Cc1cccs1	-16.5
O=C(Nc1cccc(-c2nc3ccccc3s2)c1)c1cc(=O)c2ccccc2o1	10.9
Cn1ncc([N+](=O)[O-])c1C(=O)Nc1cccc(Cl)c1	-25.5
Cc1nc2c3ccccc3nc(NNC(=O)CCC(=O)N3CCC(C)CC3)n2n1	-3.15
Cc1nonc1OCCN1CCN(c2ccc([N+](=O)[O-])cc2)CC1	9.04
Cc1ccc(S(=O)(=O)Nc2ccc(C(N)=O)cc2)cc1[N+](=O)[O-]	-1.5
CCOC(=O)c1ccc(NC(C)=O)c([N+](=O)[O-])c1	-9.36
CCCNc1ccc(C(=O)OCC)cc1[N+](=O)[O-]	-11.2
O=C(/C=C/c1ccccc1)N/C(=C/c1ccccc1)C(=O)Nc1cccc(C(=O)O)c1	-8.21

SMILES	inhibition [%]
Nc1cc2c(cc1C(=O)c1ccc(Cl)cc1)OCCO2	4.52
O=C(COc1ccc(Cl)cc1Cl)N/N=C/c1cccnc1	-6.12
CN(C)c1ccc(NC(=O)c2ccncc2)c2ccccc12	-1.45
COc1cc(OC)cc(C(=O)Nc2ccc(N(C)C)c3ccccc23)c1	1.99
CCOC(=O)C1=C(C)Nc2nc(C)nn2C1c1ccc(C)cc1 (stereo unspecified)	5.22
CCCCN(CCCC)Cc1ccc(C(=O)NNC(=O)Nc2ccc(F)cc2)o1	4.32
Cc1ccc(S(=O)(=O)NC(CC(C)C)C(=O)N2CCCC2)cc1 (stereo unspecified)	-3.51
CC(=O)Nc1ccc(S(=O)(=O)N[C@@H](C)C(=O)N2CCN(C/C=C/c3ccccc3)CC2)cc1	-13.2
COc1ccc(-c2ccc(-c3nnn(CC(C)=O)n3)cc2)cc1	12.6
COc1cccc(CN(C)C(=O)C(CCSC)NS(=O)(=O)c2ccc3c(c2)OCCO3)c1OC (stereo unspecified)	-2
CCCCn1cnc2c(oc3nc4c(cc32)CCCC4)c1=O	5.81
Oc1ccc2ccccc2c1/C=N/c1nccs1	0.82
Oc1ccc2ccccc2c1N=Nc1ccccc1F	-3.05
CCOC(=O)c1sc(NC(=O)C(OC(C)=O)c2ccccc2)nc1C (stereo unspecified)	-4.59
O=C(O)c1cc(C(F)(F)F)nc2c(C(F)(F)F)cccc12	-3.33
COc1ccc(OC)c(C(O)C2CCCCN2)c1 (stereo unspecified)	0.57
Cc1sc2nc(-c3ccc(Br)cc3)oc(=O)c2c1C	7.29
O=C1[C@@H]2Cc3c([nH]c4ccccc34)CN2C(=O)CN1CCCCCO	-3.43
c1ccc(Nc2ccccc2Nc2ccccn2)nc1	-3.39
c1ccc(Nc2ccccn2)nc1	4.45
O=C(NC1CCS(=O)(=O)C1)/C(=C/c1ccco1)NC(=O)c1ccccc1 (stereo unspecified)	-0.22
CCC[C@H](N[C@@H](CCC)[C@H](O)c1ccccc1)[C@H](O)c1ccccc1	-2.74
O=C(Nc1ccc(F)cc1)c1ccc(S(=O)(=O)NCC2CCCO2)cc1 (stereo unspecified)	0.17
Cc1ccc(OCCNC(=O)CCNS(=O)(=O)c2ccc3ccccc3c2)cc1	1.14

SMILES	inhibition [%]
O=C(Nc1cnn(Cc2ccccc2)c1)c1cc2nc(-c3ccco3)cc(C(F)(F)F)n2n1	1.16
Cc1nn(C)c(C)c1NC(=O)c1cc2nc(-c3ccco3)cc(C(F)(F)F)n2n1	-8.4
COCCCN1C(=O)c2ccc(C(=O)NCCc3ccccc3)cc2C1=O	0.01
O=[N+]([O-])c1ccc(C2CN=C(Nc3ccccc3)S2)cc1 (stereo unspecified)	0.07
CC1CN=C(Nc2ccccc2)S1 (stereo unspecified)	1.32
Cc1cc2c(OCC(O)CN3CCCCC3)cccc2[nH]1 (stereo unspecified)	-0.02
COc1cc(C(=O)ONC(=O)c2ccc(OC(F)F)cc2)cc(OC)c1OC	0.02
O=C(NCc1ccc(Cl)cc1)C1CCCN(c2cnccn2)C1 (stereo unspecified)	3.46
O=C(COc1ccc(S(=O)(=O)N2CCOCC2)cc1Cl)NCCN1CCOCC1	0.71
COc1ccc(-c2csc(-n3ncc(-c4ccccn4)c3N)n2)cc1	1.41
Nc1c(-c2cccs2)cnn1-c1nc(-c2ccc(F)cc2)cs1	-11.5
COc1ccc(-c2n[nH]c(=S)n2CC(C)C)cc1	-17.2
CN(C)CCCN(C(=O)c1ccc(C(=O)c2ccccc2)cc1)c1nc2cc3c(cc2s1)OCCO3	2.4
Cn1cc(C(=O)c2ccccc2C(=O)O)cc1C(=O)C(Cl)(Cl)Cl	1.33
C=CCNC(=S)NNC(=O)c1cccc2ccccc12	-8.25
CN(c1ccccc1)S(=O)(=O)c1ccc(C(=O)OCC(=O)NCc2cccs2)cc1	-2.53
CCN1C(N(C)CCc2cccs2)=N[C@@H](c2ccccc2)C(C(=O)OC)=C1C	-2.75
CCN1C(=O)N[C@@H](c2cccc(C(F)(F)F)c2)C(C(=O)OC)=C1C	-2.1
C=CC[C@@H](Cc1ccc(F)cc1)C(=O)OC[C@H]1CCCN1C(=O)[C@@H](CC=C)CC(=O)N[C@@H](CO)Cc1ccccc1	-0.18
O=C(SCC(O)C(O)CS)c1cccs1 (stereo unspecified)	-1.44
COc1ccc(C(=O)NN=C2CCCC2)c(OC)c1	-0.32
O=C(C1CCCCC1)N1CCc2ccccc21	0.1
O=C(C1CCC1)N1CCc2cc(S(=O)(=O)N3CCCCC3)ccc21	-8.32
O=C(Nc1ccncc1)c1cc(-c2cccc(Br)c2)nc2ccccc12	-13.1
